Reference: the supplement of paper PMC6555819

tested on: VDR:RXRa (NR concentration 270 nM, RXRa partner concentration 90 nM); experiment: PBM binding z-score (relative to random genomic background probes); higher = stronger binding; sequences stand for … in GC…GCGATTGACAGCGTAGAATGAAGG
Description: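 Protein-binding microarray (Agilent 4x180K custom design, double-stranded 60-nt probes: 5' GC cap, 34-nt variable region, 24-nt constant primer region; full probe sequence given). Purified or IVT nuclear receptor:RXRα heterodimers (3:1 NR:RXRα, mostly 270:90 nM) or homodimers were incubated for 1 h in PBS with 2% milk and no ligand, then detected with Alexa488 antibodies. Fluorescence from o1-orientation probes (~5 replicates averaged) was converted to z-scores against 500 random hg19 background probes. Variable regions are seed direct-repeat (DR0–DR5) sites, all their single-nucleotide variants and half-site ablations.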

Row | Sequence | PBM binding z-score
1 | TCTTGTAGATCAACAGGAGGCTAAGAAAGATCGA | -0.0159
2 | AGAACGAGGGCAGTGAGTTGATAGCACGGGTGGC | 3.91
3 | TCATGTAGATCAGCAGGTTAAGAAAGCTGGCCAA | 0.442
4 | CCTATTAGTTGACTATAAGGGCAACCGAAGCTCG | 0.181
5 | CCTTACGGGTCAAGATTATAGCACGGGTGGTACG | 2.9
6 | CGAACTAGGTAATCCAGGACAGTGAATACATTGA | 0.209
7 | GCTTACGGGTCAAAGGCTATAGCATGAATAGAAT | 3.47
8 | TCTTGTAGATCAAACGTTAAGAAAGCCGAAGCCT | 0.359
9 | CGTCCAAGGTCAATGCTAGGTCAGTCAAAGCATT | 5.1
10 | TAGCCTAGCTCAGATCGGGCCAGTATACGCTATA | -0.94
11 | CGTCCAAGGACATAGGAGGTCAGTGAAGACAGAT | 2.2
12 | GCGCGGAGGACAAGGTCAGAGCTTTGTCCGTAGA | 1.4
13 | TTACCAAGGTGAAAGGTCGTTGGTGCACGCCTTG | 3.5
14 | TCGAGTAGTTTACCAATGGGGCATTCAGCTTTCT | -0.0762
15 | CCTTACAGGTCACTCCAGGTTATAGCATCGGAGT | 4.12
16 | GCAGTCAGGTGAAACGCAGGTAACTCAGGGTGGC | -0.464
17 | CCGACTGGGGCAGAAAGGTTACTATACCATCCGG | 0.555
18 | GAATATAGGTAATACAAGGTGAAAGTCCGATTGT | 0.758
19 | GCTTACGGGTCAACGGTTATAGCATGAATAGAAT | 3.88
20 | TCATATAGGTCAACAGGTGAAAGTCCGTAAGTTA | 4.41

Row | Sequence | PBM binding z-score
21 | ACAGACAGGTGATGAAGGTAACTCAGGCTATCAT | 0.0426
22 | CGTCCAAGGTCAGAGAGTTCAGTGAATGCCGAGT | 7.65
23 | GTACCAAGGTGAAAAGGTCGTTGATGAGTAGGCG | 2.59
24 | TCGAGTAGGTTACCAATGGAGCATTCAGCTTTCT | -0.303
25 | TTACCAAGGTGCAAGGTCGTTGATGCACGCCTTG | 1.92
26 | GGAACGAGGGCAAGTTGATAGCTGAGTTTGATGG | 0.643
27 | TCTGCTAGGTCAACCATGGTCAGCTAATCTGCTA | 2.27
28 | AGTCAAAGTTCACTAGGTAACGCAAGATTCAGCT | 3.39
29 | GGAACGTGGGCATTCGAGTTGATAGCATGGCGAT | -0.17
30 | TCTCGGAGGACAAGAAAGGTCAGAGCTCGACATC | 2.67
31 | CGAACTCGGTCATTGACAGGACAGTGAATAGTAA | 0.452
32 | CCTTACGGGTAAAGGTTATAGCACGGGTGGTACG | 0.723
33 | GCGACAGGGGCAAAGCAGGTTACCATAAGGTTGG | 0.898
34 | TAGCCTAGGTCATTAGGCCAGTATAGTACGCATC | 1.69
35 | CCTACTGGGGCAAAGGTTACCATACTCAGTACGA | 1.86
36 | ACTCTGAGGACAAAGGTCAGAGCTACGCCAGTGA | 3.49
37 | TCTGCTAGGTCAACGATGGTCAGCAAATCTGCTA | 1.64
38 | CCGACTGGGGCAAAGGTTTCCATACTCAGTACGA | -0.277
39 | CCTACTGGGCCAAGGTCATTGTTCAGTCAAAGCA | 3.15
40 | CGTCCAAGGTCAGCGAGGTCAGTGAATGCCGAGT | 7.6
